Measurements: the supplement of paper PMC12340641
Structures can show the parent of a compound that is named as a salt.

Tests used:
[1] = molecular target: IKZF1 (dCK*-IKZF1 fusion in HEK293FT) (UniProt Q13422); assay: inhibition of IKZF1 HTRF signal (DMSO = 0%, pomalidomide 10 uM = 100%); higher = lower IKZF1 protein level; settings: compound concentration: 5 uM, overnight (~20 h)
Summary of the method: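 Values are percent inhibition of IKZF1 signal, normalised plate by plate against vehicle and a reference degrader. HEK293FT cells stably expressing an IKZF1 fusion were seeded at 2000 per well in 384-well plates and exposed to 5 μM compound in single wells overnight at 37 °C. After 30 min lysis at room temperature, lysates were incubated overnight with a commercial HTRF total-IKZF1 antibody kit, and the background-subtracted 665/620 nm time-resolved FRET ratio was read. On each plate, vehicle was set at 0% and the reference degrader at 100%.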

HEK293FT dCK*-only = assay: relative growth in counter assay (no AraC = 100%, AraC + DMSO = 0%); higher = more growth rescue independent of IKZF1; settings: compound concentration: 5 uM; AraC concentration: 0.3 uM; overnight pretreatment + 4 days AraC
Summary of the method: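 This counter assay used HEK293FT cells expressing only an engineered kinase construct, seeded at 300 per well in 384-well plates. Compound was added at 5 μM 2 h after seeding, and after overnight at 37 °C the cells received a nucleoside suicide substrate at 0.3 μM plus medium for 4 days. On day 5, nuclei stained with Hoechst 33342 were counted by imaging, and relative growth was normalised per plate; wells without suicide substrate were set at 100% and wells with substrate plus vehicle at 0%.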

HEK293FT dCK*-IKZF1 = assay: relative growth recovery (pomalidomide 10 uM = 100%, DMSO = 0%); higher = more growth rescue (IKZF1 fusion degradation); settings: compound concentration: 5 uM; AraC concentration: 0.3 uM; overnight pretreatment + 4 days AraC
Summary of the method: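 On day 5, whole-well imaging was used to count Hoechst 33342-stained nuclei of HEK293FT cells stably carrying a deoxycytidine kinase–IKZF1 fusion. These cells had received 5 μM compound 2 h after seeding, followed after overnight at 37 °C by a nucleoside suicide substrate at 0.3 μM plus medium for 4 days. Growth recovery was normalised on each plate against a reference degrader and vehicle, which defined 100% and 0%, and values are duplicate means from separate days.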

Chain of IKZF1 (dCK*-IKZF1 fusion in HEK293FT) (Q13422 whole entry, looked up, the tested form may be a part): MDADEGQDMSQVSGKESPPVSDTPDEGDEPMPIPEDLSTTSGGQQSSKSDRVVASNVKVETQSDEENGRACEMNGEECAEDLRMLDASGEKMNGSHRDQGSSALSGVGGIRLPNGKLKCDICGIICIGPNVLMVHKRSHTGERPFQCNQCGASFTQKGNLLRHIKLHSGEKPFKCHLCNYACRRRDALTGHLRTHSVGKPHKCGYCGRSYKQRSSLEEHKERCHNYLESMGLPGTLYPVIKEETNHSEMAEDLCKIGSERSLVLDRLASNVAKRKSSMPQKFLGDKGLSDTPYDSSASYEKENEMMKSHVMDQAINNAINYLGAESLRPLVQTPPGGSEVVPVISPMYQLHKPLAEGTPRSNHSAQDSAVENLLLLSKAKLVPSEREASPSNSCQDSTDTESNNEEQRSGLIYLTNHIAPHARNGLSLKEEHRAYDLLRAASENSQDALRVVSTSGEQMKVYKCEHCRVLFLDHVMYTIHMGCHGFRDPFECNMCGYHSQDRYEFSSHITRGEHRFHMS

Compound	inhibition of IKZF1 HTRF signal [1] [%]	relative growth in counter assay (HEK293FT dCK*-only) [%]	relative growth recovery (HEK293FT dCK*-IKZF1) [%]
COc1cc([C@@H]2c3cc4c(cc3[C@@H](O[C@@H]3O[C@@H]5CO[C@@H](C)O[C@H]5[C@H](O)[C@H]3O)[C@H]3COC(=O)[C@H]23)OCO4)cc(OC)c1OP(=O)(O)O [Etoposide phosphate]	-12.6	-33.9	-13
CC(=O)[C@@]1(O)C=C(O[C@H]2C[C@H](N)[C@H](O)[C@H](C)O2)c2c(c(O)c3c(O)c4ccccc4c(O)c3c2O)C1 [Idarubicin HCl]	87.1	-34.3	-13
CCN(CC)CCCCC(NC(=O)c1ccc([N+](=O)[O-])cc1)c1ccccc1 (stereo not drawn) [nibentan]	-51.4	11.1	1.83
CC(=O)Nc1ncc([N+](=O)[O-])s1	6.78	5.87	-3.04
CC(C)(C)C1=CC=C(CN(C)[C@H](C(N[C@H]([C@](NC(C)(C)C)=O)CC2=CC=C(OCC3=CC=CC=C3)C=C2)=O)CC(C)C)C=C1	-24.5	1.14	-2.38
CN(C)CCC=C1c2ccccc2CCc2ccccc21	8.98	-1.73	0.57
C[C@H]1[C@H](OC(=O)CCC(=O)O)O[C@@H]2O[C@@]3(C)CC[C@H]4[C@H](C)CC[C@@H]1[C@@]24OO3	37.4	-30	-9.71
COc1c(C)c2c(c(O)c1C/C=C(\C)CCC(=O)O)C(=O)OC2	-27.2	-31.1	-11.7
CC[C@]1(O)C[C@@H]2C[N@@](CCc3c([nH]c4ccccc34)[C@@](C(=O)OC)(c3cc4c(cc3OC)N(C)[C@H]3[C@@](O)(C(=O)OC)[C@H](OC(C)=O)[C@]5(CC)C=CCN6CC[C@]43[C@@H]65)C2)C1.O=S(=O)(O)O [Vinblastine (sulfate)]	-4.41	-34.3	-11.4
CCOC(=O)C1=C[C@]2(CC)CCCN3CCc4c(n1c1ccccc41)[C@@H]32	-26.3	-0.08	3.4
Cc1cc(Nc2ncc(Cl)c(Nc3ccccc3S(=O)(=O)C(C)C)n2)c(OC(C)C)cc1C1CCN(CC(=O)NCCNc2cccc3c2C(=O)N(C2CCC(=O)NC2=O)C3=O)CC1 (stereo not drawn)	24.5	3.63	24.8
O=C(Nc1cnc(Cl)nc1)c1ccc(F)c(F)c1	-25.3	1.83	4.13
CC[C@@]1(O)C(=O)OCc2c1cc1n(c2=O)Cc2c-1nc1cc(F)c(C)c3c1c2[C@@H](N)CC3.CS(=O)(=O)O [Exatecan Mesylate]	-4.98	-35.8	-15.4
Cc1cc(C2CCCCC2)n(O)c(=O)c1	-23.8	-24.9	-10.6
ClC1=CC=CC(NC2=C3C(N(C(C)C)C=N3)=NC(N[C@H]([C@@H](C)C)CO)=N2)=C1 [purvalanol-a]	-35.2	2.99	-1.66
COc1ccc(Cl)cc1C(=O)NCCc1ccc(C(=O)O)cc1 [meglitinide]	-37.6	-0.23	-1.25
CN[C@H]1CC[C@@H](c2ccc(Cl)c(Cl)c2)c2ccccc21 [Sertraline HCl]	18.8	-7.81	-6.62
O=C(Nc1cccc(Cl)c1)Nc1ncc(CCNc2ncnc3ccsc23)s1 [SNS-314 methanesulfonate]	-27	-30.3	-6.71
O=c1oc2c(O)c(O)cc3c(=O)oc4c(O)c(O)cc1c4c23	5.6	-6.38	-3
CCCS(=O)c1ccc2nc(NC(=O)OC)[nH]c2c1 (stereo not drawn) [Albendazole Oxide (Ricobendazole)]	24.3	-7.11	-2.83
Clc1ccccc1C(c1ccccc1)(c1ccccc1)n1ccnc1 [Clotrimazole]	-53.5	11.9	1.77

Compound	inhibition of IKZF1 HTRF signal [1] [%]	relative growth in counter assay (HEK293FT dCK*-only) [%]	relative growth recovery (HEK293FT dCK*-IKZF1) [%]
O=C1CCC(N2C(=O)c3ccccc3C2=O)C(=O)N1 (stereo not drawn) [thalidomide]	-17.1	0.97	1.01
NC(=S)N/N=C/c1ncccc1N [Triapine]	-21.7	-34.8	-13
COc1cc(NS(=O)(=O)c2ccc(N)cc2)ncn1	-31.4	-5.7	-0.825
N#CC(c1ccccc1)(c1ccccc1)c1ccccc1Cl	-37.8	1.13	-0.3
CCc1c2c(nc3ccc(O)cc13)-c1cc3c(c(=O)n1C2)COC(=O)[C@]3(O)CC	36.8	-33.9	-13
c1ccc(C(NCc2cccnc2)(c2ccccc2)c2ccccc2)cc1	-26.2	3.05	-0.7
CCC(=O)O[C@@H]1CC(=O)O[C@H](C)C/C=C/C=C/[C@H](O)[C@H](C)C[C@H](CC=O)[C@H](O[C@@H]2O[C@H](C)[C@@H](O[C@H]3C[C@@](C)(O)[C@@H](OC(=O)CC)[C@H](C)O3)[C@H](N(C)C)[C@H]2O)[C@H]1OC [Midecamycin]	-31.7	-8.86	-1.26
CN1C(=O)/C(=C2/C(=O)Nc3ccccc32)c2ccccc21 [Meisoindigo]	-22.1	-7.74	-3.15
Clc1cccc(Cl)c1CSc1nnc(-c2cnccn2)s1 [yoda-1]	3.26	-3.89	-4.05
CNC(=O)Nc1ccc(-c2nc(N3CC4CCC(C3)O4)c3cnn(C4CCC5(CC4)OCCO5)c3n2)cc1	70.5	-32.9	-13.5
Clc1ccc2c(N3CCN(CCCN4CCN(c5ccnc6cc(Cl)ccc56)CC4)CC3)ccnc2c1	17	3.87	-1.17
CC(C)COCC(CN(Cc1ccccc1)c1ccccc1)N1CCCC1 (stereo not drawn) [bepridil]	21.1	-3.99	-1.14
Cc1ccc(S(=O)(=O)NC(=O)NN2CC3CCCC3C2)cc1 (stereo not drawn)	-29.9	3.82	1.34
CCN(c1ccccc1)c1cc(NC)[n+](C)c(C)n1	26.3	3.09	-0.645
CO[C@H]1O[C@@H]2O[C@@]3(C)CC[C@H]4[C@H](C)CC[C@@H]([C@H]1C)[C@@]24OO3 [Artemether]	-2.04	-7.46	-4.6
CC1(S(=O)(=O)[O-])CC(=O)c2ccccc2C1=O (stereo not drawn) [menadione-bisulfite]	9.55	-12.2	-7.9
O=C(OC)C1=C(C)NC(C)=C(C(OCCCN3CCC(C4=CC=CC=C4)(C5=CC=CC=C5)CC3)=O)[C@H]1[C@]2=CC=CC([N+]([O-])=O)=C2 [niguldipine-(S)-(+)]	-12	-29.9	-10.5
Nc1nc(N)c2nc(-c3cccc(O)c3)cnc2n1	28.6	-10.5	-2.13
O=C(c1ccc(Nc2nccc(-c3cc4ccccc4s3)n2)cc1)N1CCC(N2CCCC2)CC1	-31.3	-35.2	-14.3
NC(=O)N/N=C/c1ccc([N+](=O)[O-])o1	-34.9	-3.72	-4.82
Nc1ncnc2c1c(-c1cnc3[nH]ccc3c1)nn2C1CCCC1	-13.8	-33.6	-11.3

Compound	inhibition of IKZF1 HTRF signal [1] [%]	relative growth in counter assay (HEK293FT dCK*-only) [%]	relative growth recovery (HEK293FT dCK*-IKZF1) [%]
COc1ccccc1NC(=O)OCC1CCN(C(=O)OC(C)(C)C)CC1	-21.9	-0.54	0.27
Nc1ccc(S(=O)(=O)Nc2cnc3ccccc3n2)cc1	-31.3	-4.7	-1.83
CC(=O)Nc1cccc(Nc2ncnc(N3CCC(OCc4ccc(OC(F)(F)F)cc4)CC3)n2)c1C	4.12	-5.23	1.55
CCOC(=O)Nc1nc2ccccc2[nH]1	-22.3	2.38	-1.88
CCCCCCCCCCCCCCCC[N+](C)(C)Cc1ccccc1 [Benzyldimethylhexadecylammonium chloride hydrate]	20.2	-20.7	-4.92
Clc1ccc2c(NCCNc3ccnc4cc(Cl)ccc34)ccnc2c1	-19.4	-2.86	-1.39
Cc1ncsc1-c1ccc(CNC(=O)[C@@H]2C[C@@H](O)CN2C(=O)[C@@H](NC(=O)COCCOCCOCCOc2ccc(-c3ccc4ncnc(Nc5ccc(OCc6cccc(F)c6)c(Cl)c5)c4c3)cc2)C(C)(C)C)cc1	13.3	18	4.09
O=C(Nc1ccc(S(=O)(=O)Nc2ccccc2Cl)c(Cl)c1)c1ccccn1	25.4	1.67	-1.18
Cc1noc(C)c1-c1ccc(-c2cc(C(N)=O)c(NC(N)=O)s2)c(O[C@H]2CCNC2)c1	-26	4.03	3.93
O=C(O)C(O)Cc1ccc(O)c(O)c1 (stereo not drawn) [Sodium Danshensu]	-50.2	0.01	-0.76
Cc1c(-c2ccccc2F)[nH]c(N)c1C#N	-50.1	0.99	0.445
CC(O)(C(=O)Nc1ccc(S(=O)(=O)c2ccccc2)cc1)C(F)(F)F (stereo not drawn)	-44.3	-0.27	0.77
CC(C)[C@@H]1CC[C@@H](C)C[C@@H]1P(=O)(c1ccccc1)c1ccccc1	-20.4	3.21	-0.475
COc1ccc2cc1Oc1ccc(cc1)C[C@H]1c3cc(c(OC)cc3CCN1C)Oc1c(OC)c(OC)cc3c1[C@H](C2)N(C)CC3 [Tetrandrine (Fanchinine)]	8.84	-14.3	-3.42
Clc1ccc(CSC(Cn2ccnc2)c2ccc(Cl)cc2Cl)cc1 (stereo not drawn)	-35.5	-4.03	-1.39
O=S(=O)(O)CCSSCCS(=O)(=O)O	-1.7	-2.36	0.365
Nc1nc(N)c2nc(-c3ccccc3)c(N)nc2n1	3.18	-11	-5.46
C[C@@H]1CC(=O)NN=C1c1ccc(NN=C(C#N)C#N)cc1	-27.1	11.2	-2.62
C/C(=N\NC(=S)N1CCC1)c1ccccn1	-11.1	-34.6	-12.9
